From PubChem
CHX counter: counter-screen hit for Shiga toxin inhibitors, cycloheximide; cell reporter, cycloheximide protein synthesis inhibition counterscreen; max response, %; 300,000 tested, 12% active; AID 2314; in the data active = max response mostly above about 13%, no sharp cut-off; inactive = mostly below about 14%; note: read at 38.3 µM for the half of the compounds with a filed dose; 0% is about no effect
SARS PLpro yeast: inhibitors of SARS-CoV papain-like protease in yeast | S. cerevisiae expressing SARS-CoV PLpro, growth rescue | Potency, µM (top dose mostly 32.9 µM), without a hit: top-dose activity, positive = growth rescue, actives largely listed as activators | 330,000 tested, 0.19% active | AID 485353; note: potency is the fitted concentration of half-maximal effect; 0% is about no effect; nearly all actives have a fitted effect of over 55% in size
Pf growth 96h: P. falciparum growth inhibition at 96 hours; P. falciparum luciferase reporter growth, 96 h; 320,000 tested, 6.9% active; Potency, µM (highest dose often 28.7 µM), inactives show top-dose activity change, negative = inhibition, hits mostly inhibitors; active = well fitted inhibition curve with a large enough effect; inconclusive = small, poorly fitted or top-dose-only effect, or another doubt; inactive = no such curve, though single readings can be large or run the other way; note: potency is the fitted concentration of half-maximal effect; % is set by controls: 0 for no effect and ±100 for the full control effect
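Compounds incubated with erythrocytes infected by luciferase-expressing P. falciparum (2% hematocrit, 0.05% parasitemia final) for 96 hours, 37 C in 5% CO2. Growth inhibition scored as decreased luciferase luminescence.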
Pf growth 48h: inhibits P. falciparum growth in the first generation, 48 h | P. falciparum luciferase growth in erythrocytes, 48 h | AID 504832 | Potency, µM (highest dose often 28.7 µM), for the others: at the top dose activity change, negative = inhibition, usual class: inhibitors | 310,000 tested, 5.9% active; active = well fitted inhibition curve with a large enough effect; inconclusive = small, poorly fitted or top-dose-only effect, or another doubt; inactive = no such curve, though single readings can be large or run the other way; note: potency is the fitted concentration of half-maximal effect; % is set by controls: 0 for no effect and ±100 for the full control effect
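Firefly luciferase activity from engineered P. falciparum reports growth; inhibitors lower the luminescent signal. Cultures contained 2% hematocrit erythrocytes at 0.1% final parasitemia.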
NS1 function inh: inhibitors of influenza NS1 protein function; Potency, µM (series often up to 46.1 µM), for inactives: at the highest dose activity, positive = more growth; 270,000 tested, 0.4% active; AID 2326; note: potency is the fitted concentration of half-maximal effect; actives are rising curves; nearly all actives have a fitted effect of over 50% in size
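S. cerevisiae expressing influenza A NS1, grown in glucose, washed, then diluted 1:100 into pH 6.0 -URA galactose medium with 23 nl compound. Growth recovery read as OD600; NS1-free strain serves as control.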
Shiga inhibitor: Shiga toxin inhibition; Vero cells, Shiga toxin protein synthesis inhibition reporter; 290,000 tested, 9.2% active; inhibition, % at 38.7 µM; in the data active = inhibition mostly above about 28%, no sharp cut-off; inactive = mostly below about 43%; note: 0% is about no effect
Flu NS1 inh: influenza NS1 function inhibition validation. shares compounds with NS1 function inh. influenza NS1 function cell assay, 15-point titration. activity change, negative = inhibition, % at 32.9 µM. 1,400 tested, under 10 active; note: 0% is about no effect
Flu PR8 replic: influenza virus titer reduction, NS1 project; virus titer (log TCID50), log10 TCID50 at 5 µM; AID 504647; 95 tested, 30% active; MDCK infected influenza A/PR/8/34, virus titer TCID50; hits give low values; shares compounds with NS1 function inh; call rule not given here
Active calls of the source: *; i = inactive; ? = inconclusive; . = no result shown. Most compounds without a hit are left out; they make up all but 21% or so of the library. Unless noted, calls come from the whole dose curve.

SMILES | CHX counter | SARS PLpro yeast | Pf growth 96h | Pf growth 48h | NS1 function inh | Shiga inhibitor | Flu NS1 inh | others
CCc1ccc(NC(=O)Cn2ccn(-c3cccc(Cl)c3)c(=O)c2=O)cc1 | 2 | -8% | ? | 8% | -2% | -3 | .
Nc1ccc2c(c1)Nc1ccccc1CC2 | 16 | -2% | 10% | 35% | 6% | 36 | .
COc1cccc(NC(=O)CCNS(=O)(=O)c2ccc3c(c2)CC(C)N3C(=O)C2CC2)c1 (stereo not drawn) | 9 | 2% | 51% | 1% | 3% | -10 | .
C=C(C)C(=O)Nc1cccc(C2=NOC3(C2)C[C@@H](C(N)=O)N(C(=O)/C=C/C=C/C)C3)c1 (stereo partly drawn) | -4 | 2% | 27% | 50% | 4% | -1 | .
COc1ccc(S(=O)(=O)Nc2cc3c4c(c2)CCN4C(=O)CC3)cc1OC | . | 4% | -2% | 13% | . | . | .
O=c1cc(O)cc(/C=C/c2ccc(O)c(O)c2)o1 | . | . | . | . | 6.3µM* | . | 38
CC(O)/C=C/c1cccc[n+]1C (stereo not drawn) | 16 | -3% | ? | ? | 13µM* | -19 | -7
CC(C)(C)N1C(=O)c2ccc(C(=O)Nc3ccc(-c4nc5ccccc5[nH]4)cc3)cc2C1=O | 29* | 9% | i | 0.52µM* | ? | 47* | 1
O=C(COc1ccc(Cl)cc1Cl)NC(=S)N1CCCc2ccccc21 | 43* | 13% | -5% | . | 10µM* | 67* | ?
COc1ccc(/C=N/NS(=O)(=O)c2ccccc2)cc1OC(=O)c1ccc(C)cc1 | -1 | 3% | 67% | 35% | 8.9µM* | -10 | -5
O=C(O)COc1ccccc1/C=N/NC(=O)CSc1nnc(SCc2cccc3ccccc23)s1 | 9 | -1% | -29% | 0% | 3.5µM* | 34 | -29 | Flu PR8 replic=7.5*
COc1ccc(N2C(=O)N3[C@H](c4cccc(C)c4)[C@@H]4C(=O)N(Cc5ccccc5)C(=O)[C@@H]4[C@]3(Cc3ccccc3)C2=O)cc1 | 5 | 21% | 4.7µM* | ? | 14µM* | 0 | -11 | Flu PR8 replic=7.5*
COc1ccc(N(CC(=O)NCCC(C)C)C(=O)c2snc(C(=O)NC3CCCCC3)c2N)c(OC)c1 | 3 | 26% | 15% | ? | 13µM* | -11 | 5
COc1ccc(C(=O)C[n+]2cccc(C(N)=O)c2)cc1 | -3 | 1% | ? | 12% | 2% | 2 | .
CCOC(=O)C1=C(C)NC2=C(C(=O)C(C(=O)OCC)C(c3ccco3)C2)C1c1ccccn1 (stereo not drawn) | 1 | 9% | -3% | -25% | 0% | -17 | .
C=CCn1c(CNc2ccc(C)cc2)nnc1SCC(=O)N/N=C/c1ccc(O)cc1 | 1 | 4% | 1% | 0% | 7% | -9 | .
COc1cccc(NC(=S)N2CCC(N(C)CC3CCCO3)CC2)c1 (stereo not drawn) | -3 | -6% | ? | -5% | 23% | -2 | .
Clc1ccc(/C=N/Nc2nc(Cl)nc3ccccc23)cc1 | 23 | -9% | ? | ? | -2% | 132 | .
O=C1NCC(c2ccccc2)C1C(=O)N/N=C\c1ccc(-c2ccc(Cl)c(Cl)c2)o1 (stereo not drawn) | -7 | -20% | -98% | . | 28% | -22 | .
Cc1[nH]c2ccccc2c1C(O)CN1CCN(c2cccc(C(F)(F)F)c2)CC1 (stereo not drawn) | 10 | -13% | ? | ? | ? | -8 | ?
CN(Cc1ccccc1)c1ccc(C(CC(N)=O)NC(=O)c2ccc(Br)cc2)cc1[N+](=O)[O-] (stereo not drawn) | -1 | -2% | -8% | ? | 5µM* | 12 | ?
COc1ccc(C(CNc2nc(-c3cccnc3)nc3ccccc23)N(C)C)cc1 (stereo not drawn) | -3 | -2% | ? | ? | -2% | -1 | .
COc1ccc(CNC(=O)CN(c2ccccc2)S(=O)(=O)c2ccccc2[N+](=O)[O-])cc1 | -3 | 1% | 68% | -10% | 2% | -10 | .
Cc1nn(S(=O)(=O)c2ccc(Br)cc2)c(C)c1S(=O)(=O)N1CCOCC1 | 7 | -1% | 32% | 14% | 5% | -6 | .
CCCc1[nH]n(-c2nc3ccccc3s2)c(=O)c1C=NCCCOC | 22 | -1% | -15% | -20% | -6% | 37 | .
SMILES | CHX counter | SARS PLpro yeast | Pf growth 96h | Pf growth 48h | NS1 function inh | Shiga inhibitor | Flu NS1 inh | others
Cc1ccc(CCN2CC(C(=O)NC3CCCC3)CC2=O)cc1 (stereo not drawn) | -2 | 7% | -2% | 26% | ? | -3 | -17
O=C(Nc1ccc(-c2nc3ccccc3c(=O)o2)cc1)c1ccco1 | -4 | 7% | -16% | 5% | -1% | -5 | .
NC(=O)CC(NC(=O)Cc1ccc(Br)cc1)c1ccc(N2CCC(N3CCCCC3)CC2)c([N+](=O)[O-])c1 (stereo not drawn) | -4 | -2% | -15% | 11% | -8% | -8 | .
CCOC(=O)c1sc(NC(=O)c2ccco2)c(C#N)c1C | -4 | -1% | 11% | 33% | -7% | -14 | .
COC(=O)[C@@]1(Cc2ccc(F)cc2)[C@H]2c3cc(C(=O)N4CCCC4)n(Cc4ccc(C(F)(F)F)nc4)c3C[C@H]2CN1C(=O)c1ccccc1 | -6 | 6% | 2.1µM* | ? | 11µM* | -3 | 3
CC1C(=O)N(c2ccc(S(=O)(=O)N(C)C)cc2)C1(/C=C/c1ccccc1)C(=O)NC1CCCC1 (stereo not drawn) | 3 | -8% | 51% | 9.3µM* | 8.9µM* | -5 | 18
O=C(O)CCCc1nc(-c2ccc(Cl)cc2)no1 | -2 | -8% | ? | . | -78% | -17 | .
COCCNc1nc(C)c(C(C)=O)s1 | -1 | -1% | 28% | 20% | 2% | -10 | .
CN(CC(=O)NC1CCCCC1)S(=O)(=O)c1ccc(Cl)cc1 | -3 | 3% | . | 19% | ? | -1 | -2
COc1ccc(OC)c(-n2c(C)nc3cc(C(=O)O)ccc32)c1 | -3 | 7% | 6% | 24% | 14µM* | -6 | 19
COc1ccc(OC)c(NC(=O)c2ccccc2NS(=O)(=O)c2cccc3cccnc23)c1 | -1 | 4% | 11% | ? | 14µM* | -9 | 6
Cc1cc(C)c(NC(=O)CSc2nc3[nH]ncc3c(=O)[nH]2)c(C)c1 | -2 | -1% | 0% | 6% | . | -6 | .
O=C(NC1CCCc2ccccc21)C12CC3CC(CC(O)(C3)C1)C2 (stereo not drawn) | 6 | -4% | -12% | 21% | . | -13 | .
